This passage reports inhibition results from PubChem BioAssay AID1578 (Sanford-Burnham Center for Chemical Genomics, 2009).

In all, about 290,000 compounds went through this assay and about 3,000 (1%) were called active. Shown is part of a subset that was picked to be rich in actives. Unmarked numbers belong to inactive results. Rule as the data show it: active = inhibition mostly above about 36% (no sharp cut-off); inactive = mostly below about 34%.

The nature of the assay: NOD1 signaling inhibitors, primary screen, cell-based, luminescence, uHTS (AID 1578).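 Also: HEK-293T reporter cells stimulated with the NOD1 agonist gamma-tri-DAP.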 As to conditions: NOD1-driven NF-kB luciferase reporter cells, at 4 µM, stronger effect = higher value.
`Cc1ccccc1NC1=CC(=O)CC(C)(C)C1`: the inhibition is 1.1%. Then `CCCNCc1cc(OC)c(OCC(=O)Nc2ccccc2)cc1Br`, with -23.4%; and `O=C(Nc1ccc(Cl)c(Cl)c1)Nc1nnc(CSc2ccccc2)s1`, with 74.5% (active). For `CCOc1ccccc1NC(=O)Nc1cnccn1`, the inhibition was 11.8%. On to `CCOC(=O)C1CCN(S(=O)(=O)c2c(Cl)ccc3nonc23)CC1`, for which the inhibition is 102% (active).

Take `Cc1ccc2nc(-c3ccccc3)cn2c1`: the inhibition is 18%. Regarding `COc1c(Cl)cc(-c2noc(C)c2C(=O)NCCc2ccc(C)cc2)cc1Cl`, the inhibition is -10.2%. In the case of `COc1ccc(NC2CCCN(C(=O)CN3C(=O)c4ccccc4C3=O)C2)cc1OC` (configuration not stated), the inhibition was -24.8%.

For `Cc1cc(Br)ccc1OCCCCNCCO`, the inhibition was -40.2%. With `COc1ccc(NS(=O)(=O)c2cc(NC(=O)CC(=O)c3ccc([N+](=O)[O-])cc3)ccc2C)cc1`, the inhibition was 54.7% (active). With `CCC(=O)NCCc1nc2cc(NC(=O)COc3ccccc3)ccc2n1C`, the inhibition was -21.6%. Regarding `O=C(Nc1ccc(N2CCCCCC2)cc1)c1ccccc1Cl`, the inhibition is -33.9%.

As for `CCOC(=O)c1c(-c2ccc(C)o2)csc1NC(=O)CN1CCOCC1`, the inhibition is 14.9%. Then `Cc1ccc(C)c(CN2CCC(CNC(=O)Nc3cccc(Cl)c3C)CC2)c1`, with 2.1%; and `CCNC(=S)N(Cc1ccc2c(c1)OCO2)C1CC(=O)N(c2ccc(F)cc2)C1=O` (configuration not stated), with -9.3%. For the compound `N#C/C(=C(/O)COC(=O)c1ccc(C#N)cc1)c1nc2ccccc2s1`, the inhibition was -35.4%. `CCCCC(c1nnnn1CC1CCCO1)N1CCN(c2ccccc2)CC1` (configuration not stated): the inhibition was -34.5%. For the compound `COCCN=C1NN=C(c2cc(C)n(CC3CCCO3)c2C)CS1` (configuration not stated), the inhibition was 9.1%.

For `O=C(/C=C/c1ccc2c(c1)OCO2)c1ccccn1`, the inhibition is -6.5%. As to `CCN(CC)S(=O)(=O)c1cccc(NC(=O)c2cncc(Br)c2)c1`, the inhibition is -54.6%. In the case of `COCCCNC(=O)CCN1C(=O)COc2ccccc21`, the inhibition was 9.8%. In the case of `c1ccc(C2=NN(c3ccccc3)C(c3ccco3)C2)cc1` (configuration not stated) it was 54.1% (active); in that of `Cc1nn(-c2ccccc2)c(=O)c2ccccc12`, -47.4%; in that of `Cc1cc(=O)oc2c(C)c(OCC(=O)N3CC[C@@]4(O)CCCC[C@H]4C3)ccc12`, -30.1%.

Regarding `Cc1ccc2nc(Cl)c3nnnn3c2c1`, the inhibition is 83.8% (active). For `Cc1ccc(C(=O)N(CC#N)CC#N)cc1C`, the inhibition was -16.5%.

For the compound `COc1ccc2[nH]c(=O)c(CN(CC3CCCO3)C(=S)Nc3cccc(C)c3)cc2c1` (configuration not stated), the inhibition was 46.6% (active).
